Measured values from PubChem BioAssay AID1159580 (chemical genetic matrix, 2015).
The campaign covered roughly 5,500 compounds. About 2,000 (36%) were called active. Roughly 18% stayed inconclusive and do not appear here. The list shows a part of the results. A number with no mark means an inactive call. Rule as the data show it: active = normalized growth mostly below about 0.91 (no sharp cut-off); inconclusive = no clear call, values can overlap the other calls; inactive = mostly above about 0.92.

Test: chemical genetic growth profiling, strain panel (AID 1159580);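 also: tested at 20 µM; growth read once vehicle control cultures reached saturation at 30 °C; 1 = growth at the plate median or of vehicle wells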
Conditions: growth OD
[1] = S. cerevisiae deletion strains, locus YDL101C, strain DUN1, stronger effect = lower value
[2] = S. cerevisiae deletion strains, locus YHR030C, strain SLT2, stronger effect = lower value

Cc1cc(C)c(Cn2nc(C(C)(C)C)cc2C(=O)Nc2cccc(C(F)(F)F)c2)c(C)c1
normalized growth (S. cerevisiae deletion strains, locus YAL013W, strain DEP1, stronger effect = lower value): 0.991 | normalized growth (S. cerevisiae deletion strains, locus YBR229C, strain ROT2, stronger effect = lower value): 1.06 | normalized growth (S. cerevisiae deletion strains, locus YCL061C, strain MRC1, stronger effect = lower value): 0.99 | normalized growth [1]: 0.999 | normalized growth (S. cerevisiae deletion strains, locus YDR150W, strain NUM1, stronger effect = lower value): 1.16 | normalized growth (S. cerevisiae deletion strains, locus YEL061C, strain CIN8, stronger effect = lower value): 0.986 | normalized growth (S. cerevisiae deletion strains, locus YGR078C, strain PAC10, stronger effect = lower value): 0.998 | normalized growth [2]: 1.1 | normalized growth (S. cerevisiae deletion strains, locus YHR087W, strain rtc3, stronger effect = lower value): 0.999 | normalized growth (S. cerevisiae deletion strains, locus YJR043C, strain POL32, stronger effect = lower value): 0.927 | normalized growth (S. cerevisiae deletion strains, locus YLR039C, strain RIC1, stronger effect = lower value): 1.02 | normalized growth (S. cerevisiae deletion strains, locus YLR058C, strain SHM2 (second series), stronger effect = lower value): 1 | normalized growth (S. cerevisiae deletion strains, locus YLR085C, strain ARP6, stronger effect = lower value): 1.01 | normalized growth (S. cerevisiae deletion strains, locus YLR262C, strain YPT6, stronger effect = lower value): 1.02 | normalized growth (S. cerevisiae deletion strains, locus YML094W, strain GIM5, stronger effect = lower value): 1 | normalized growth (S. cerevisiae deletion strains, locus YMR219W, strain ESC1, stronger effect = lower value): 0.998 | normalized growth (S. cerevisiae deletion strains, locus YMR263W, strain SAP30, stronger effect = lower value): 0.988 | normalized growth (S. cerevisiae deletion strains, locus YNL153C, strain GIM3, stronger effect = lower value): 1 | normalized growth (S. cerevisiae deletion strains, locus YNL298W, strain CLA4 (second series), stronger effect = lower value): 1.02 | normalized growth (S. cerevisiae deletion strains, locus YNL322C, strain KRE1, stronger effect = lower value): 0.992 | normalized growth (S. cerevisiae deletion strains, locus YNR030W, strain Alg12, stronger effect = lower value): 0.994 | normalized growth (S. cerevisiae deletion strains, locus YOL006C, strain TOP1, stronger effect = lower value): 1.06 | normalized growth (S. cerevisiae deletion strains, locus YPL055C, strain LGE1, stronger effect = lower value): 1.05 | normalized growth (S. cerevisiae deletion strains, locus YPL241C, strain CIN2, stronger effect = lower value): 0.995 | normalized growth (S. cerevisiae deletion strains, locus YPR135W, strain CTF4, stronger effect = lower value): 1.07 | normalized growth (S. cerevisiae strains, strain wild type, stronger effect = lower value): 1

CC(C)(C)c1cc(C(=O)Nc2ccc3c(c2)OCO3)n(Cc2ccc(F)cc2)n1
normalized growth (S. cerevisiae deletion strains, locus YAR019C, strain CDC15, stronger effect = lower value): 0.987 | normalized growth (S. cerevisiae deletion strains, locus YBL105C, strain PKC1, stronger effect = lower value): 0.968 | normalized growth (S. cerevisiae deletion strains, locus YBR135W, strain CKS1, stronger effect = lower value): 0.979 | normalized growth (S. cerevisiae deletion strains, locus YBR136W, strain MEC1, stronger effect = lower value): 0.99 | normalized growth (S. cerevisiae deletion strains, locus YBR160W, strain CDC28, stronger effect = lower value): 0.98 | normalized growth (S. cerevisiae deletion strains, locus YDL017W, strain CDC7, stronger effect = lower value): 0.989 | normalized growth (S. cerevisiae deletion strains, locus YDL028C, strain MPS1, stronger effect = lower value): 0.991 | normalized growth [1]: 0.997 | normalized growth (S. cerevisiae deletion strains, locus YDL108W, strain KIN28, stronger effect = lower value): 0.986 | normalized growth (S. cerevisiae deletion strains, locus YDL132W, strain cdc53, stronger effect = lower value): 0.972 | normalized growth (S. cerevisiae deletion strains, locus YDL214C, strain PRR2, stronger effect = lower value): 0.908 | normalized growth (S. cerevisiae deletion strains, locus YDR052C, strain DBF4, stronger effect = lower value): 0.988 | normalized growth (S. cerevisiae deletion strains, locus YDR054C, strain cdc34, stronger effect = lower value): 0.993 | normalized growth (S. cerevisiae deletion strains, locus YDR226W, strain ADK1, stronger effect = lower value): 0.983 | normalized growth (S. cerevisiae deletion strains, locus YDR477W, strain SNF1, stronger effect = lower value): 0.938 | normalized growth (S. cerevisiae deletion strains, locus YER123W, strain YCK3, stronger effect = lower value): 0.906 | normalized growth (S. cerevisiae deletion strains, locus YER133W, strain GLC7, stronger effect = lower value): 0.955 | normalized growth (S. cerevisiae deletion strains, locus YFL009W, strain cdc4, stronger effect = lower value): 0.994 | normalized growth (S. cerevisiae deletion strains, locus YFL029C, strain CAK1, stronger effect = lower value): 0.98 | normalized growth (S. cerevisiae deletion strains, locus YFR003C, strain YPI1, stronger effect = lower value): 0.991 | normalized growth (S. cerevisiae deletion strains, locus YFR019W, strain FAB1, stronger effect = lower value): 0.938 | normalized growth (S. cerevisiae deletion strains, locus YFR028C, strain CDC14, stronger effect = lower value): 0.978 | normalized growth (S. cerevisiae deletion strains, locus YGR040W, strain KSS1, stronger effect = lower value): 0.916 | normalized growth (S. cerevisiae deletion strains, locus YGR052W, strain FMP48, stronger effect = lower value): 0.997 | normalized growth (S. cerevisiae deletion strains, locus YGR092W, strain DBF2, stronger effect = lower value): 0.902 | normalized growth [2]: 0.878 | normalized growth (S. cerevisiae deletion strains, locus YHR079C, strain IRE1, stronger effect = lower value): 0.926 | normalized growth (S. cerevisiae deletion strains, locus YHR082C, strain KSP1, stronger effect = lower value): 0.984 | normalized growth (S. cerevisiae deletion strains, locus YHR205W, strain SCH9, stronger effect = lower value): 0.86 | normalized growth (S. cerevisiae deletion strains, locus YIL147C, strain SLN1, stronger effect = lower value): 0.99 | normalized growth (S. cerevisiae deletion strains, locus YJL095W, strain BCK1, stronger effect = lower value): 0.877 | normalized growth (S. cerevisiae deletion strains, locus YJL128C, strain PBS2, stronger effect = lower value): 0.977 | normalized growth (S. cerevisiae deletion strains, locus YJL157C, strain FAR1, stronger effect = lower value): 0.909 | normalized growth (S. cerevisiae deletion strains, locus YJR016C, strain ILV3, stronger effect = lower value): 0.981 | normalized growth (S. cerevisiae deletion strains, locus YJR066W, strain TOR1 (second series), stronger effect = lower value): 0.889 | normalized growth (S. cerevisiae deletion strains, locus YJR066W, strain TOR1, stronger effect = lower value): 0.999 | normalized growth (S. cerevisiae deletion strains, locus YKL048C, strain ELM1, stronger effect = lower value): 0.931 | normalized growth (S. cerevisiae deletion strains, locus YKL067W, strain YNK1, stronger effect = lower value): 0.94 | normalized growth (S. cerevisiae deletion strains, locus YKL101W, strain HSL1, stronger effect = lower value): 0.891 | normalized growth (S. cerevisiae deletion strains, locus YKL193C, strain SDS22, stronger effect = lower value): 0.987 | normalized growth (S. cerevisiae deletion strains, locus YKL203C, strain TOR2, stronger effect = lower value): 0.994 | normalized growth (S. cerevisiae deletion strains, locus YLR113W, strain HOG1, stronger effect = lower value): 0.858 (active) | normalized growth (S. cerevisiae deletion strains, locus YLR133W, strain CKI1, stronger effect = lower value): 0.918 | normalized growth (S. cerevisiae deletion strains, locus YLR403W, strain SFP1, stronger effect = lower value): 0.906 | normalized growth (S. cerevisiae deletion strains, locus YML070W, strain DAK1, stronger effect = lower value): 0.895 | normalized growth (S. cerevisiae deletion strains, locus YMR001C, strain CDC5, stronger effect = lower value): 0.982 | normalized growth (S. cerevisiae deletion strains, locus YMR205C, strain PFK2 (second series), stronger effect = lower value): 0.926 | normalized growth (S. cerevisiae deletion strains, locus YMR277W, strain FCP1, stronger effect = lower value): 0.971 | normalized growth (S. cerevisiae deletion strains, locus YNL006W, strain LST8, stronger effect = lower value): 0.987 | normalized growth (S. cerevisiae deletion strains, locus YNL020C, strain ARK1, stronger effect = lower value): 0.889 | normalized growth (S. cerevisiae deletion strains, locus YNL161W, strain CBK1, stronger effect = lower value): 0.969 | normalized growth (S. cerevisiae deletion strains, locus YNL183C, strain NPR1, stronger effect = lower value): 0.928 | normalized growth (S. cerevisiae deletion strains, locus YNL207W, strain RIO2, stronger effect = lower value): 0.986 | normalized growth (S. cerevisiae deletion strains, locus YNL222W, strain SSU72, stronger effect = lower value): 0.983 | normalized growth (S. cerevisiae deletion strains, locus YNL307C, strain MCK1 (second series), stronger effect = lower value): 0.9 | normalized growth (S. cerevisiae deletion strains, locus YOL078W, strain AVO1, stronger effect = lower value): 0.981 | normalized growth (S. cerevisiae deletion strains, locus YOL136C, strain PFK27, stronger effect = lower value): 0.892 | normalized growth (S. cerevisiae deletion strains, locus YOR061W, strain CKA2, stronger effect = lower value): 0.874 | normalized growth (S. cerevisiae deletion strains, locus YOR119C, strain RIO1, stronger effect = lower value): 0.992 | normalized growth (S. cerevisiae deletion strains, locus YOR231W, strain MKK1, stronger effect = lower value): 0.876 | normalized growth (S. cerevisiae deletion strains, locus YOR329C, strain SCD5, stronger effect = lower value): 0.96 | normalized growth (S. cerevisiae deletion strains, locus YPL031C, strain PHO85, stronger effect = lower value): 0.934 | normalized growth (S. cerevisiae deletion strains, locus YPL153C, strain RAD53, stronger effect = lower value): 0.923 | normalized growth (S. cerevisiae deletion strains, locus YPL204W, strain HRR25, stronger effect = lower value): 0.909 | normalized growth (S. cerevisiae deletion strains, locus YPL209C, strain IPL1, stronger effect = lower value): 0.968 | normalized growth (S. cerevisiae deletion strains, locus YPL256C, strain CLN2, stronger effect = lower value): 0.887 | normalized growth (S. cerevisiae deletion strains, locus YPR025C, strain CCL1, stronger effect = lower value): 0.995 | normalized growth (S. cerevisiae deletion strains, locus YPR106W, strain ISR1, stronger effect = lower value): 0.964 | normalized growth (S. cerevisiae deletion strains, locus YPR111W, strain DBF20, stronger effect = lower value): 0.936 | normalized growth (S. cerevisiae deletion strains, strain NNK1, stronger effect = lower value): 0.974 | normalized growth (S. cerevisiae deletion strains, strain TSCII, stronger effect = lower value): 0.986
